Records with an inconclusive call do not appear. A number with no mark means an inactive call. Calls of active or inactive are those of the source. The call rests on the fitted dose curve; in most records, active means well fitted cell-killing curve with a large enough effect; inconclusive means small, poorly fitted or top-dose-only effect, or effect the other way; inactive means no such curve, though single readings can be large or run the other way. Non-standard residues stand in square brackets, D forms with d. Residues, ends and D or L forms follow the SMILES beside them. *: point of attachment. Sta = CC(C)C[C@H](N)[C@@H](O)CC(=O)O; Isovaleryl = CC(C)CC(=O)*
Assay: Quantitative High-Throughput drug screen in 47 multiple myeloma cell lines against the NCATS MIPE library collection: OCIMY1_PLB cell viability assay (AID 1918979); further: nearly all actives have a fitted effect of over 35% in size
Conditions: OCI-MY1 myeloma viability, CellTiter-Glo ATP, 48 h; series mostly up to 45.8 µM; viability: at the top concentration
Source text: PI: Beverly A. Mock Ph.D.
Laboratory of Cancer Biology and Genetics,
Center for Cancer Research, National Cancer Institute,
National Institute of Health, Bethesda, Maryland
Drug resistance and disease progression are common in multiple myeloma (MM) patients, underscoring the need for new therapeutic combinations. […] We hypothesized that effective combinations would reduce MYC expression and enhance p16 activity. […] These preclinical data identify potentially useful drug combinations for evaluation in drug-resistant MM and reveal potential mechanisms of combined drug sensitivity.
Described herein is the primary MIPE qHTS used to cherrypick compounds. Validated compounds were then further tested for potential synergistic activiy.
[1] Peat TJ, Gaikwad SM, Dubois W, Gyabaah-Kessie N, Zhang S, Gorjifard S, Phyo Z, Andres M, Hughitt VK, Simpson RM, Miller MA, Girvin AT, Taylor A, Williams D, D'Antonio N, Zhang Y, Rajagopalan A, Flietner E, Wilson K, Zhang X, Shinn P, Klumpp-Thomas C, McKnight C, Itkin Z, Chen L, Kazandijian D, Zhang J, Michalowski AM, Simmons JK, Keats J, Thomas CJ, Mock BA. Drug combinations identified by high-throughput screening promote cell cycle transition and upregulate Smad pathways in myeloma. Cancer Lett. 2023 Aug 1;568:216284. doi: 10.1016/j.canlet.2023.216284. Epub 2023 Jun 24. PMID: 37356470; PMCID: PMC10408729.
SEQUENCE No. (e.g., 1, 2, 3, etc.); […] (e.g., Cells, Incubation, Reagent, etc.); VALUE and DESCRIPTION.
1; Cells; 5 uL; white, solid bottom 1536-well Greiner assay plate.
2; Compounds; 23 nL; Kalypsis pin tool (Wako USA) equipped with a 1536-well pin head to transfer to the assay plates.
3; Incubation; 48 hours; 37C incubation.
4; Reagent;5uL; CellTiter Glo (Promega).
5; Detector; 425V; Luminescence; Viewlux PerkinElmer.
NOTES (numbers refer to Sequence numbers above)
1. The cell-based screening methods employed in this study were like those previously published. Briefly, the corresponding myeloma cell lines were screened in 1,536-well plates with 500 cells, 5-uL per well for inhibition of cell viability (assessed by measuring ATP levels with CellTiterGlo).
2. NCATS MIPE 4.0 library of approved and investigational drugs were added using the Kalypsis pin tool. Wells treated with DMSO only for 100% viability and media only for 0% viability were used as controls.
3. The assay plates were covered and incubated for 48 hours in a 37C, 5% CO2 incubator with controlled humidity.
4. After 48 hours, CellTilter-GloTM luminescent substrate mix (Promega) reagent was added to the assay plate and plates we incubated for 5 min at room temperature.
5. Signal was measured as median relative luminescence units on a ViewLux (PerkinElmer) multiplate reader.
[1] Heske CM, Davis MI, Baumgart JT, Wilson K, Gormally MV, Chen L, Zhang X, Ceribelli M, Duveau DY, Guha R, Ferrer M, Arnaldez FI, Ji J, Tran HL, Zhang Y, Mendoza A, Helman LJ, Thomas CJ. Matrix Screen Identifies Synergistic Combination of PARP Inhibitors and Nicotinamide Phosphoribosyltransferase (NAMPT) Inhibitors in Ewing Sarcoma. Clin Cancer Res. 2017 Dec 1;23(23):7301-7311. doi: 10.1158/1078-0432.CCR-17-1121. Epub 2017 Sep 12. PMID: 28899971; PMCID: PMC6636827.
Potency means the concentration at half of the fitted maximal effect.

| SMILES | viability | Potency |
| --- | --- | --- |
| CCOc1cc(CC(=O)N[C@@H](CC(C)C)c2ccccc2N2CCCCC2)ccc1C(=O)O | 124% | – |
| Cc1nc2n(c(=O)c1CCN1CCC(c3noc4cc(F)ccc34)CC1)CCCC2 | 121% | – |
| CCOC(=O)c1c(C)n(C)c2ccc(O)cc12 | 108% | – |
| CC(C)CC(=O)N[C@H](C(=O)N[C@H](C(=O)N[C@@H](CC(C)C)[C@@H](O)CC(=O)N[C@@H](C)C(=O)N[C@@H](CC(C)C)[C@@H](O)CC(=O)O)C(C)C)C(C)C (Isovaleryl-VV[Sta]A[Sta]-OH) | 77.9% | – |
| Oc1ccc(OCc2ccccc2)cc1 | 108% | – |
| COc1c(O)cc2c(c1O)[C@@H]1O[C@H](CO)[C@@H](O)[C@H](O)[C@H]1OC2=O | 106% | – |
| NS(=O)(=O)c1cc(C(=O)O)c(NCc2ccco2)cc1Cl | 109% | – |
| CC1(C)C(=O)N(CCN2CCC(C(=O)c3ccc(F)cc3)CC2)c2ccccc21 | – | 7.43 µM (active) |
| COc1cc2c(cc1OC)C1CC(=O)C(CC(C)C)CN1CC2 (stereo not given) | 115% | – |
| CN(C)CCCC1(c2ccc(F)cc2)OCc2cc(C#N)ccc21 (stereo not given) | 105% | – |
| COc1ccccc1N1CCN(CCN(C(=O)C2CCCCC2)c2ccccn2)CC1 | 107% | – |
| CC(C)C[C@H](NC(=O)[C@H](Cc1ccccc1)NC(=O)c1cnccn1)B(O)O | – | 0.0053 µM (active) |
| COCCCOc1ccnc(CS(=O)c2nc3ccccc3[nH]2)c1C (stereo not given) | 102% | – |
| COC1=C(OC)C(=O)C(CCCCCCCCCCO)=C(C)C1=O | 103% | – |
| O=P(O)(O)C(O)(Cn1ccnc1)P(=O)(O)O | 111% [at 23.2 µM] | – |
| CC(=O)NC[C@H]1CN(c2ccc(N3CCOCC3)c(F)c2)C(=O)O1 | 111% | – |
| CCCCN(CCCC)CCC(O)c1cc2c(Cl)cc(Cl)cc2c2cc(C(F)(F)F)ccc12 (stereo not given) | 97.2% | – |
| Clc1ccc2c(N3CCN(CCCN4CCN(c5ccnc6cc(Cl)ccc56)CC4)CC3)ccnc2c1 | 137% [at 23.2 µM] | – |
| Cc1cc2c(s1)Nc1ccccc1N=C2N1CCN(C)CC1 | 113% | – |
| O=C(c1ccccc1)c1ccc2n1CCC2C(=O)O (stereo not given) | 111% | – |

| SMILES | viability | Potency |
| --- | --- | --- |
| CCOC(=O)C1=C(O)C(=O)N(Cc2ccccc2)C1 | 106% | – |
| O=c1ccc2ccc(O)c(O)c2o1 | 101% | – |
| CN(C)C(=O)COC(=O)Cc1ccc(OC(=O)c2ccc(N=C(N)N)cc2)cc1 | 86.9% | – |
| CCN(CC)C(=S)SSC(=S)N(CC)CC | – | 0.0235 µM (active) |
| O=C1c2ccccc2-c2n[nH]c3cccc1c23 | 104% | – |
| CNC[C@H](O)c1ccc(O)c(O)c1 | – | 38.2 µM (active) |
| CCOC(=O)C(C)Oc1cccc2c(=O)n(CC(=O)Nc3ccc4c(c3)OCCO4)ccc12 (stereo not given) | 93.2% | – |
| COc1cc(C(C)=O)ccc1OCCCN1CCC(c2noc3cc(F)ccc23)CC1 | 98.3% | – |
| CC1(C)CCC(C)(C)c2cc(NC(=O)c3ccc(C(=O)O)cc3)ccc21 | 94.2% | – |
| O=c1cc(N2CCOCC2)oc2c(-c3ccccc3)cccc12 | – | 11.8 µM (active) |
| Cc1nc(-c2ccc(OCC(C)C)c(C#N)c2)sc1C(=O)O | 121% | – |
| CN1C(C(=O)Nc2ccccn2)=C(O)c2sccc2S1(=O)=O | 95.9% | – |
| O=c1c(O)c(-c2ccc(O)cc2O)oc2cc(O)cc(O)c12 | 113% | – |
| Cc1ccc(C(=O)c2cc(O)c(O)c([N+](=O)[O-])c2)cc1 | 122% | – |
| CCN(CCO)CCCC(C)Nc1ccnc2cc(Cl)ccc12 (stereo not given) | 120% | – |
| CCN(CC)CCOc1ccc(Cc2ccccc2)cc1 | 101% | – |
| CN(C)CCc1c[nH]c2ccc(Cn3cncn3)cc12 | 99.4% | – |
| C=CCc1cc(OC)c(O)c(C(=O)NCCO)c1 | 110% | – |
| CC1=C(C(=O)O)N2C(=O)[C@@H](NC(=O)[C@H](N)C3=CCC=CC3)[C@H]2SC1 | 107% | – |
| CCN(CC)CCOc1ccc(Nc2ncc3cc(-c4c(Cl)cccc4Cl)c(=O)n(C)c3n2)cc1 | – | 2.96 µM (active) |

From PubChem BioAssay (NCATS)
